Assay results as given in the supplement of paper PMC10981050.
Several values for one entry are separate records, joined by “and”; a condition that tells them apart may be missing. Equal values may be shown once. Where a name gives a salt, the structure may show the parent alone.

How the values were obtained:
Experiment in all cases: cell viability relative to vehicle control; higher = less cytotoxic
Details in all cases: 10 µM
K562 = tested on: K562
Procedure, shortened: (§1)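 Four leukaemia lines, as CRISPR-edited mutant clones and isogenic wild-type clones, were tested against Selleck bioactive, kinase and epigenetic probe libraries after removal of identity-inconsistent compounds. Cells were exposed to a single 10 µM dose for 48 h, and CellTiter-Glo luminescence was then read. Viability was calculated relative to the on-plate vehicle control.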

MARIMO = tested on: MARIMO
Procedure, shortened: as §1

MOLM14 = tested on: MOLM14
Procedure, shortened: as §1

OCI-AML2 = tested on: OCI-AML2
Procedure, shortened: as §1

Row | Structure (SMILES) | cell viability (K562; SRSF2 genotype: SRSF2 P95H/wt) | cell viability (K562; SRSF2 genotype: SRSF2 wt/wt) [%] | cell viability (MARIMO; SRSF2 genotype: SRSF2 P95H/wt) [%] | cell viability (MARIMO; SRSF2 genotype: SRSF2 wt/wt) [%] | cell viability (MOLM14; SRSF2 genotype: SRSF2 P95H/wt) [%] | cell viability (MOLM14; SRSF2 genotype: SRSF2 wt/wt) [%] | cell viability (OCI-AML2; SRSF2 genotype: P95H/wt) [%] | cell viability (OCI-AML2; SRSF2 genotype: wt/wt) [%]
1 | C[C@@H]1O[C@@H](O[C@@H]2[C@@H](O)[C@H](OCCc3ccc(O)c(O)c3)O[C@H](CO)[C@H]2OC(=O)/C=C/c2ccc(O)c(O)c2)[C@H](O)[C@H](O)[C@H]1O [Verbascoside] | 86.6% and 86% | 87.4 | 82.8 | 92.3 | 81.9 | 92.9 | 92.7 | 92.5
2 | CC(=O)O[C@@H]1CC[C@@]2(C)[C@@H](CC[C@]3(C)[C@@H]2C(=O)C=C2[C@@H]4[C@@H](C)[C@H](C)CC[C@]4(C)CC[C@]23C)[C@@]1(C)C(=O)O | 99.7% and 94.1% | 83.4 | 106 | 101 | 74.3 | 82.3 | 87.1 | 90.6
3 | O=C(O)C1=C(CSc2nnnn2CS(=O)(=O)O)CS[C@@H]2[C@H](NC(=O)[C@H](O)c3ccccc3)C(=O)N12 [Cefonicid sodium] | 103% | 102 | 97.2 | 108 | 96.3 | 105 | 103 | 113
4 | N[C@@H](CC(=O)N1CCn2c(nnc2C(F)(F)F)C1)Cc1cc(F)c(F)cc1F [Sitagliptin phosphate monohydrate] | 97.7% and 96.1% | 102 | 98.1 | 110 | 102 | 103 | 109 | 117
5 | CCCCCCCCCCCCCCCCCCCCCCCCCCCCO [1-Octacosanol] | 107% and 110% | 98.7 | 109 | 106 | 100 | 106 | 96.2 | 108
6 | CCOc1cc([C@@H](CS(C)(=O)=O)N2C(=O)c3cccc(NC(C)=O)c3C2=O)ccc1OC | 102% and 98.7% | 94.5 | 99.5 | 92.5 | 98 | 94.9 | 90.1 | 94.7
7 | CNC(=O)c1c(C)oc2cc(Oc3ncnc4cc(OC)c(OC)cc34)ccc12 [Fruquintinib] | 101% and 96.7% | 97.1 | 98.6 | 99.7 | 95.8 | 105 | 84.3 | 85.4
8 | CCCOC(=O)c1ccc(O)cc1 [Propylparaben] | 96.5% and 97.2% | 101 | 91.3 | 107 | 98.9 | 105 | 95.6 | 90.1
9 | O=C1Nc2ccccc2C1=O [Isatin] | 97.1% and 106% | 100 | 101 | 105 | 103 | 105 | 106 | 96.5
10 | Fc1ccc([C@@H]2CCNC[C@H]2COc2ccc3c(c2)OCO3)cc1 [Paroxetine mesylate] | 34.1% and 53.1% | 49.5 | 39 | 35.6 | 33.4 | 38.1 | 28.7 | 39.2
11 | CCc1cc(C(N)=S)ccn1 [Ethionamide] | 97.4% and 93.4% | 91.2 | 97 | 98.1 | 106 | 100 | 94.3 | 97.7
12 | CCCCCCCCCCCC[N+](C)(C)CCOc1ccccc1 [Domiphen Bromide] | 7.02% and 4.79% | 5.16 | 0.45 | 0.55 | 0.35 | 0.39 | 0.4 | 0.43
13 | c1ccc(-c2ccc(C(c3ccccc3)n3ccnc3)cc2)cc1 (stereo not given) [Bifonazole] | 82.3% and 83.9% | 79.7 | 81.4 | 87.7 | 84.5 | 94.2 | 83.9 | 82.7
14 | CCCN(CCC)C(=O)C1=Cc2ccc(-c3ccc(C(=O)N4CCCC4)cc3)cc2N=C(N)C1 [Motolimod (VTX-2337)] | 34.5% and 40.5% | 38.8 | 33.2 | 25.7 | 26.5 | 31 | 21.7 | 29
15 | CC(C)=CCC/C(C)=C/CC/C(C)=C/CCC(=O)OC/C=C(\C)CCC=C(C)C [Gefarnate] | 106% and 102% | 96.4 | 99.7 | 110 | 96.4 | 102 | 89.7 | 93.5
16 | Cc1cc(OCCCS(C)(=O)=O)cc(C)c1-c1cccc(COc2ccc3c(c2)OC[C@H]3CC(=O)O)c1 | 92.7% and 94.6% | 91.3 | 93.2 | 104 | 94.3 | 98.2 | 85 | 101
17 | CN(C)CCSSCCNC(=O)C1CCN(C(=O)CSc2ccc(Cl)cc2)CC1 | 82% and 85.7% | 81.6 | 68 | 86.9 | 91.8 | 95.1 | 89.8 | 79.5
18 | CCOc1nc2cccc(C(=O)O)c2n1Cc1ccc(-c2ccccc2-c2noc(=O)[nH]2)cc1 [Azilsartan (TAK-536)] | 106% and 104% | 97.9 | 93.5 | 103 | 99.2 | 103 | 101 | 101
19 | CCN(CC)CCNC(=O)c1c(C)[nH]c(/C=C2\C(=O)Nc3ccc(F)cc32)c1C [Sunitinib] | 22.8% and 26.6% | 17.6 | 23.4 | 23.4 | 0.2 | 0.37 | 0.48 | 2.85
20 | CC(C)c1nc(CN(C)C(=O)N[C@@H](CCN2CCOCC2)C(=O)N[C@H](CC[C@H](Cc2ccccc2)NC(=O)OCc2cncs2)Cc2ccccc2)cs1 [Cobicistat (GS-9350)] | 88.4% and 101% | 95.7 | 94.7 | 104 | 94.3 | 98.3 | 95 | 83.8
